For 89 compounds, activation results are on record in PubChem BioAssay AID493131 (Broad Institute, 2011).

In all, about 340,000 compounds went through this assay and about 3,300 (0.97%) were called active. This excerpt belongs to a sample that is enriched for actives. A number with no mark means an inactive call.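 How the source made its calls: active means mean activation above about 17%, with every replicate also reaching it (limit read from the data, passing the limit was not always enough); inconclusive means only one of the two conditions met; inactive means the rest.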

Sequence of Protein FosB (Mus musculus) (P13346 whole entry, looked up): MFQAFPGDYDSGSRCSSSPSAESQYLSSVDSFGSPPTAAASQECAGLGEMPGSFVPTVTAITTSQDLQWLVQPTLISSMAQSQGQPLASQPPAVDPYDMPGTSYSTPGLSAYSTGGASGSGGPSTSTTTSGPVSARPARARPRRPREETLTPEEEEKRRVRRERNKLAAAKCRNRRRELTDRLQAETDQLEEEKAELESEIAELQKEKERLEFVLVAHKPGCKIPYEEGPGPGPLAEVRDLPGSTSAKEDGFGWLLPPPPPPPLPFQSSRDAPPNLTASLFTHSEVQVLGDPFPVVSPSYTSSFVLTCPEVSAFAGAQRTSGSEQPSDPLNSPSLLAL

The assay has as its target Protein FosB (Mus musculus) (UniProt P13346). The experiment in a line: enhancers of mouse delta FosB DNA binding – biochemical, fluorescence polarization, TAMRA-CDK5 oligo, single point, primary screen (AID 493131). To be noted: purified delta FosB, at 25 µM, hits give high values, percent of positive-control signal above neutral wells. In general terms: Fluorescence polarisation rises when a labelled molecule tumbles more slowly, as on binding a larger partner.
Consider `COC(=O)c1ccc2c(c1)S(=O)(=O)NC(=NCCCN1CCOCC1)S2`, for which the activation was 0.881%. For `O=C(CN(C(=O)CCC(=O)Nc1nccs1)c1ccc(F)cc1)NCc1ccc2c(c1)OCO2`, the activation was 6.39%. Under `CCCCOc1ccc(CON(C(C)=O)C(C)=O)cc1Cl` stands -3.14%; under `CCCCC1N2CC3([N+](=O)[O-])CN1CC([N+](=O)[O-])(C2)C3(C)C` (centres undefined), 0.0626%; under `COc1ccc(-c2cc3ncccc3cn2)cc1`, -21.2%.

In the case of `CC1CCC(N2CC(=O)N(Cc3ccc4c(c3)OCO4)C(c3ccc(F)cc3)C2=O)CC1` (centres undefined), the activation was -1.56%.

In the case of `CCOCCCNC(=O)C(NC(=O)c1ccc(=O)[nH]c1)c1ccc(Cl)cc1` (centres undefined), the activation was -7.55%.

For the compound `O=C(Nc1ccc(Br)cn1)C1CCN(S(=O)(=O)c2cccs2)CC1`, the activation was 0.962%. The same measure for `COc1ccc(C(=O)n2nc(-c3ccc(C)cc3)nc2N)cc1OC`: 8.05%; for `O=C1CC(c2ccccc2)C(=O)N1c1cccc(O)c1` (centres undefined): 0.8%; for `CC(C)c1cc(C(=O)O)on1`: 5.07%. As to `CCn1c(NC(=O)c2ccccc2)c(-c2cccs2)c(=O)c2ccccc21`, the activation is -4.73%. Under `O=C(COc1coc(CN2CCN(c3ccccc3)CC2)cc1=O)N1CCc2ccccc21` stands -7.12%. With `COc1cccc(NC(=O)CN(C)C(=O)Cc2ccc(Cl)cc2Cl)c1`, the activation was -4.55%. Take `COc1ccc(C(CNC(=O)c2ccc(S(=O)(=O)Nc3ccccc3F)cc2)N(C)C)cc1` (centres undefined): the activation was 1.38%.

For the compound `CCC(=O)Nc1ccc2nc(C)n(Cc3ccccc3Cl)c(=O)c2c1`, the activation was -9.12%.

On to `NC(=O)NC(=O)CSc1nc2cc([N+](=O)[O-])ccc2n1-c1cccc(C(F)(F)F)c1`, for which the activation was 20.9% (active). For `CCN(CC)c1ccc(S(=O)(=O)N2CCOCC2)cc1NC(=O)CSc1cccc[n+]1[O-]`, the activation is 4.76%. As to `O=C(Cc1csc(Nc2nc(=S)[nH]c3ccccc23)n1)NCCCN1CCN(c2cccc(Cl)c2)CC1`, the activation was 34.1% (active). The same measure for `O=c1c2ccccc2oc2nc(C3CCCCC3)n(Cc3ccco3)c(=O)c12`: 34% (active); for `S=C(NCc1ccc2c(c1)OCO2)NCc1ccco1`: -2.47%.

`COC(=O)c1cccnc1NC(=S)NC(C)C`: the activation was -6.13%. On to `CC(=O)c1ccc(S(=O)(=O)N2CCC(Oc3ccc(-n4cnnn4)cc3)CC2)cc1`, for which the activation was 12.7%. The same measure for `COc1ccc(C)cc1NC(=O)C(OC(=O)c1cccc(S(=O)(=O)N(C)c2ccccc2)c1)c1ccccc1` (centres undefined): -8.39%. In the case of `Cc1ccc2nc(N(CCN(C)C)C(=O)C3=COCCO3)sc2c1`, the activation was -2.06%. Under `NC(N)=Nc1nc2ccc(Br)cc2c(=O)[nH]1` stands 42.4% (active).

For `COc1ccccc1-n1c(=S)[nH]c2c(sc(=S)n2-c2ccc(C)cc2C)c1=O`, the activation was -9.95%. Under `O=C(NN=Cc1ccccc1)c1ccccc1` stands -3.35%. On to `COc1ccc(OC)c(S(=O)(=O)Nc2c(C)nn(C)c2C)c1`, for which the activation is 1.81%. The same measure for `COc1ccccc1C1=Nc2cccc3cccc(c23)N1`: -1.27%. The same measure for `Cc1ccccc1NC(=O)c1ccc(COc2ccc3c(C)cc(=O)oc3c2)cc1`: 22.2% (active); for `COc1cc(O)c2c(=O)c3c(O)c(O)ccc3oc2c1OC`: -1.22%.

In the case of `CC(C)Nc1ccc(-n2nc3ccccc3[n+]2[O-])cc1`, the activation is -2.96%.

As for `O=C(NCc1ccc2c(c1)OCO2)c1cc([N+](=O)[O-])ccc1N1CCOCC1`, the activation is 5.71%.

Regarding `COc1ccc(C(=O)Nc2c(N)nc(SCC(=O)N3CCC(C)CC3)[nH]c2=O)cc1OC`, the activation was -3.09%.

For `O=C(O)c1ccc(S(=O)(=O)c2ccccc2)s1`, the activation is 0.96%. The same measure for `Cc1nonc1NC(=O)CSc1nc2ccccc2cc1C#N`: 5.77%; for `O=C(NCc1ccco1)c1cc2sccc2n1Cc1ccc(F)cc1`: -6.3%. The same measure for `CCOc1ccc(NC(=O)CSc2ncnc3c2sc2ccccc23)cc1`: -0.561%; for `Cc1sc2ncnc(N3CCC(C(=O)Nc4nc5ccc(Cl)cc5s4)CC3)c2c1C`: 43.5% (active); for `O=C(NC1CCCCC1)n1c(=O)oc2cc(S(=O)(=O)N3CCCCC3)ccc21`: 3.88%. The same measure for `O=S(=O)(c1ccc(Cl)cc1)c1nc(-c2ccccc2F)oc1NCCN1CCOCC1`: -12.7%; for `O=C(N/N=C/c1ccco1)c1ccc(NC(=O)C2CC2)cc1`: 31.9% (active). For the compound `CN(CC(=O)Nc1ccc(Cl)cc1)C(=O)CNC(=O)c1ccc2ccccc2c1`, the activation was 38.6% (active). For `Cc1csc(CN(C)C(=O)CC2C(=O)NCCN2CC(C)(C)C)n1` (centres undefined), the activation was -10.6%. In the case of `CC12CN(Cc3ccccc3)CC(C)(CN(Cc3ccccc3)C1)C2=NO`, the activation is -1.53%. Turning to `CCCc1cc(=O)[nH]c(SCC(=O)Nc2sc3c(c2C#N)CCCC3)n1`, the activation is -10.9%.

Regarding `O=C(Nc1ccc2ccccc2c1)/C(=C/c1cccc(Br)c1)NC(=O)c1ccco1`, the activation was 23% (active). On to `C[C@@H](CN1CCC[C@H]1CN1C(N)=NC[C@@H]1Cc1ccccc1)N1C[C@@H](Cc2ccccc2)N(CCCC2CCCC2)C1=N`, for which the activation is -7.85%. Under `COc1ccc(NS(=O)(=O)c2ccc(NC(=O)c3ccc(N(C)S(C)(=O)=O)cc3)cc2)cc1` stands 43.3% (active); under `CCn1nc(C)c(NC(=O)/C=C/c2ccc(OC)c(COc3ccc(Br)cc3)c2)c1C`, 13.3%; under `COc1ccc(C(CNC(=O)c2cccc(S(=O)(=O)Nc3ccc(Br)cc3)c2)N(C)C)cc1` (centres undefined), 14%. `C=CCn1c2ccccc2c2nnc(SCc3[nH]c(=O)[nH]c3C(=O)CCCCC(=O)OCC)nc21`: the activation is -0.527%. For `C#CCOCCOCCOCCNc1nc(N2CCN(C(=O)C([C@@H](C)O)n3cc([C@@H](N)CCCCN)nn3)CC2)nc(N2CCN(C(=O)[C@H](CCCCN)n3cc(CN)nn3)CC2)n1` (some centres undefined), the activation is 31.3% (active).

As to `Cc1oc(-c2cccc(Cl)c2)[n+]([O-])c1C`, the activation is 7.9%. For `O=C(COc1ccccc1Cl)Nc1ccccc1C(=O)NC1CC1`, the activation is -11.8%. As for `COc1ccc(-n2cnnc2SCC(=O)Nc2cccc([N+](=O)[O-])c2)cc1`, the activation is 9.7%. For the compound `O=C(Nc1ccccc1C(F)(F)F)c1cc(-c2ccc(O)cc2)on1`, the activation was 0.0145%. The same measure for `COc1ccc(C(=O)Nc2ccccc2C(=O)N2CCN(c3ccccc3)CC2)cc1`: -0.701%.

`COc1cccc(/C=N/NC(=O)c2[nH]nc3c2CCc2ccccc2-3)c1O`: the activation is 76.1% (active).

In the case of `COc1ccc2c(c1)c(=Cc1ccc(N(C)C)cc1)c1cc(-c3ccccc3)[n+](C)n12`, the activation was 126% (active). For `Oc1ccccc1CNc1ncc(Br)cc1Br`, the activation is -0.334%.

Consider `O=C(COC(=O)CNS(=O)(=O)c1ccc(F)c(F)c1F)NC1CCCC1`, for which the activation was 0.263%. Under `CCC(CO)Oc1cc(NC(=O)c2cccc3ccccc23)c2ncn(C(C)C)c2c1` (centres undefined) stands -12.6%; under `Cc1ccc2nc(NC(=O)C3CCN(S(=O)(=O)c4ccc5c(c4)oc(=O)n5C)CC3)sc2c1`, 28.8% (active); under `O=C(Cc1ccc(Br)cc1)NCCN1CCOCC1`, 7.04%.

`CC(C)CN(C(=O)COC(=O)c1ccc(Cl)c(N)c1)c1c(N)n(Cc2ccccc2)c(=O)[nH]c1=O`: the activation is 0.351%. The same measure for `COc1cccc(CNC(=O)Cc2csc(Nc3nc(=S)[nH]c4ccccc34)n2)c1`: 12.2%. As to `CC(=O)Nc1sc2c(c1C(c1cccc(F)c1)N1CCN(CCO)CC1)CCCC2` (centres undefined), the activation is -12.2%. The same measure for `COc1ccc(-c2cc(C(=O)n3cnc4ccccc43)c3ccccc3n2)cc1`: -10%; for `COC(=O)c1sc2ncccc2c1OCc1ccc(Cl)cc1Cl`: 17% (active).

`Cc1ccc2c(c1)C1CN(C)CCC1N2S(=O)(=O)c1cccc(F)c1` (centres undefined): the activation is 1.55%.

Consider `COc1cc(C2C(C(=O)Nc3ccc(F)cc3)=C(C)Nc3nc(CCCO)nn32)cc(OC)c1OC` (centres undefined), for which the activation is -9.9%. The same measure for `CC(C)Cn1c(N)c(C(=O)COC(=O)CN2C(=O)C3CC=CCC3C2=O)c(=O)n(C)c1=O` (centres undefined): -11.5%; for `Cc1ccc(S(=O)(=O)NCc2ccc(C(=O)NC3CCC(C)CC3)cc2)cc1` (centres undefined): 1.88%; for `O=C(Nc1ccc(S(=O)(=O)N2CCc3ccccc3C2)cc1)c1ccccc1`: 25.5% (active).

As for `CCOc1cc(NC(=O)c2ccccc2C(=O)O)c(OCC)cc1NC(=O)c1ccccc1F`, the activation is -3.46%. The same measure for `CCOC(=O)c1ccc(NC(=O)C2CC(=O)Nc3nc4ccccc4n32)cc1` (centres undefined): 7.67%.

On to `CC(=O)NC(Cc1ccc(F)c(F)c1)C(=O)NC1CCN(c2nnnn2-c2ccccc2)CC1` (centres undefined), for which the activation was -5.56%. The same measure for `CC1(C(=O)O)CCC(C(=O)Nc2ccc(Cl)c(Cl)c2)C1(C)C` (centres undefined): -5.56%; for `CC(Sc1nnnn1C1CCCCC1)C(=O)O` (centres undefined): 1.4%.

As to `COc1ccc(NC(=O)CCC(=O)Nc2nnc(C3CCCCC3)s2)cc1`, the activation is 23.2% (active). Consider `CCCCOc1ccc(NC(=O)CSCC(=O)OCC)cc1`, for which the activation was -6.39%. The same measure for `COc1cc(C)ccc1OCC(=O)OCC(=O)c1ccc[nH]1`: 6.43%; for `COC(=O)C1=C(C)N(c2ccc(C)cc2)/C(=C/c2ccc(O)cc2)C1=O`: -7.3%. The same measure for `COC(=O)c1ccc(S(=O)(=O)N2CCc3ccccc3C2)cc1`: -1.34%. Turning to `COc1ccccc1CNC(=O)Cn1c(=O)oc2cc(Cl)ccc21`, the activation was 46.6% (active). The same measure for `COc1ccc(NC(=O)Cn2nnc(C(=O)NCCc3ccc(OC)c(OC)c3)c2N)cc1`: -1.69%; for `O=C(Nc1ccc2cn[nH]c2c1)c1ccc(S(=O)(=O)N2CCOCC2)cc1`: -7.23%.
